The values below come from PubChem BioAssay.

A number with no mark means an inactive call.

The assay can be described thus: yeast growth modulation, basal conditions, primary screen, YJM789 clinical isolate, OD600, 24 h (AID 1089).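 Further: growth of clinical yeast isolate S. cerevisiae YJM 789 seeded 1000 cells per well; test concentration not given here.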 To be noted: S. cerevisiae YJM789 growth, higher = more signal, called active from +8 up or from −8 down.
`CC1CC/C=C\[C@H]2OC34C=CCN(C(C)(C)C)C(=O)[C@H]3N(CCCCCO)C(=O)[C@@H]4C2C(=O)O1` (stereo partly specified): the z-score was -0.0244.
The figure for `COc1cc(NN2C(C(O)c3cc(OC)c(OC)c(OC)c3)C=CC3C(=O)N(C)C(=O)C32)cc(OC)c1OC` (stereo unspecified) is -0.871; for `[N-]=[N+]=NCc1ccccc1[C@H]1OC(c2ccc(OCCCO)cc2)=N[C@@]1(Cc1ccccc1N=[N+]=[N-])C(=O)NCC(O)CO` (stereo partly specified) it is -0.527.
The figure for `C=C(COC)/C(=C/C[C@H](OC(=O)c1ccncc1)c1ccccc1OCCO)c1cc(C(=O)OC)ccc1OC` is -0.819; for `CC(C)=C1C(=O)C(c2ccccc2)=C2CN3C(=O)N(CCc4ccccc4)C(=O)[C@]3(Cc3ccc(C(F)(F)F)cc3)[C@H]21` it is -0.117.
In the case of `NCCCCCCNC(=O)[C@@H]1C[C@@H]2C(=O)N[C@@H](CCCCN)C(=O)N2[C@@H]1c1ccc(O)cc1`, the z-score was -0.171.
The figure for `CC(C)[Si](C#CCCCC#N)(O[C@H](c1ccccc1)c1cn(Cc2ccccc2)nn1)C(C)C` is -1.45.
Consider `CC(C)c1ccc(NN2C(C(O)c3ccc(C#N)cc3)C=CC3C(=O)N(c4ccccc4)C(=O)C32)cc1` (stereo unspecified), for which the z-score was 0.902.
Regarding `COC(=O)[C@]1(CCS(=O)(=O)c2ccccc2)N=C(c2ccc(OCCCO)cc2)O[C@@H]1c1ccccc1N=[N+]=[N-]`, the z-score was 0.764.
Take `C=C[C@H](C)[C@H](OC(=O)Nc1ccc(SC)cc1)c1ccc(OCCO)cc1`: the z-score was -3.79.
As for `Cc1ccc(S[C@]2(C(=O)NCC(F)(F)F)CC(=O)N(Cc3cc(C(F)(F)F)cc(C(F)(F)F)c3)[C@@H]2c2ccc(CO)cc2)cc1`, the figure is 0.0966.
